# Screening results from PubChem BioAssay.
# IDE exosite FP: displaces the probe from the exo-site of human IDE; 17,000 tested, 6.3% active; purified IDE, FL-6b probe fluorescence polarization; stronger effect = lower value; z-score at 20 µM;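 active = z-score of -3 or lower, meaning strong loss of probe binding signal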;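 also: His-tagged human IDE residues 42-1019 made in E. coli with 30 nM FL-6b probe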
# Target sequence (P14735 42-1019 limits assumed): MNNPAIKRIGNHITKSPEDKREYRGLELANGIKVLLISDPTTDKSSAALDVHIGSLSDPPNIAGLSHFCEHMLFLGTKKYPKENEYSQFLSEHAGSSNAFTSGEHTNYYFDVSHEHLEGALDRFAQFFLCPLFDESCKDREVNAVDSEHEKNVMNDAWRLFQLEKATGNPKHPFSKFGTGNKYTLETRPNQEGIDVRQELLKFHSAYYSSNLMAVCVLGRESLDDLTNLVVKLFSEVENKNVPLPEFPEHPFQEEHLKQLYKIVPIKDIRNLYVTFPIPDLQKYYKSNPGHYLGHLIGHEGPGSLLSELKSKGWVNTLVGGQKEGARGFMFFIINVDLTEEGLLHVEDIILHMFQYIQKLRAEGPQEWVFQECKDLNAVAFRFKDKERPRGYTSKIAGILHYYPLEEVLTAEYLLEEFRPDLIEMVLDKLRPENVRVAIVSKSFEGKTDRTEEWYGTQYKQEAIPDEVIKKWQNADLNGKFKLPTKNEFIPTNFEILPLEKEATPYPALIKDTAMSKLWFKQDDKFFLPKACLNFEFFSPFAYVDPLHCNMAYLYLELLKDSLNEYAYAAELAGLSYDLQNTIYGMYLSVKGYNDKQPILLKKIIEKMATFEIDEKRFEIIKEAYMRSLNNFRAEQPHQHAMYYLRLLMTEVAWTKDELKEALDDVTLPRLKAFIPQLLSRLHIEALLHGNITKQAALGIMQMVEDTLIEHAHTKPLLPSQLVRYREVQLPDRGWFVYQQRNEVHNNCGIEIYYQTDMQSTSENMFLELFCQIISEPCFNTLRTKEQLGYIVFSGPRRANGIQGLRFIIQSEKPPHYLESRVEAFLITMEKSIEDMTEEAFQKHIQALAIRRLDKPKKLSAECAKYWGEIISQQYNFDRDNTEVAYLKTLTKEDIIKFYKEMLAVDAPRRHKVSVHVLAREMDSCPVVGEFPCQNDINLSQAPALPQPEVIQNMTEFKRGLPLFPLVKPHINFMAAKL
# An asterisk follows results filed as active; ! = not active in a repeat. Many of the other results were omitted from the sample, so hits are more common in it than they were.
SMILES,IDE exosite FP
COc1ccc(-c2ccc([C@@H]3[C@@H](C#N)N(C(=O)CN(C)C)[C@@H]3CO)cc2)cc1,1.8
COc1cccc(C#Cc2ccc([C@H]3[C@H]4CN(C(=O)C5CC5)CC(=O)N4[C@H]3CO)cc2)c1,-7.3*
OC[C@@H]1[C@@H](c2ccc(C#CC3CCCC3)cc2)[C@H]2CN(CCC(F)(F)F)CCCCN12,1.7
COCC(=O)N1CC(=O)N2[C@@H](CO)[C@@H](c3ccc(C#CC4CCCCC4)cc3)[C@@H]2C1,1.7
CN1C(=O)c2cc(NC(=O)Nc3ccccc3Cl)ccc2OC[C@H]2O[C@@H](CC(=O)NCCCN3CCOCC3)CC[C@@H]21,-6.1*
COc1ccccc1C(=O)Nc1ccc2c(c1)C(=O)N(C)C[C@H](OC)[C@H](C)CN(C(C)=O)[C@@H](C)CO2,-0.45
COc1ccc(-c2ccc([C@@H]3[C@H]4CN(C(=O)Cc5ccccn5)CC(=O)N4[C@H]3CO)cc2)cc1,-0.28
COc1ccc(C#Cc2ccc([C@H]3[C@H](CO)N4C(=O)CN(C(=O)c5cccnc5)C[C@@H]34)cc2)cc1,-0.48
O=C(C[C@@H]1C=C[C@H](NC(=O)c2cnccn2)[C@@H](CO)O1)NCc1ccccc1F,1.1
COCC(=O)N1CCCCN2[C@@H](CO)[C@@H](c3ccc(C#Cc4cccnc4)cc3)[C@@H]2C1,2.2
CCCNC(=O)N1CC(=O)N2[C@H](C1)[C@H](c1ccc(-c3ccc(F)cc3)cc1)[C@@H]2CO,-0.28
CO[C@H](CN(C)S(=O)(=O)c1ccc(C)cc1)[C@H](C)CN(C(=O)Nc1ccccc1F)[C@@H](C)CO,-0.097
CC(=O)N1CC(=O)N2[C@H](C1)[C@H](c1ccc(-c3ccc(C)cc3)cc1)[C@@H]2CO,0.6
CCCC#Cc1ccc([C@H]2[C@@H](CO)N3CCCCN(Cc4ccncc4)C[C@@H]23)cc1,0.17
CN(C)C(=O)C[C@H]1CC[C@@H]2[C@H](COC[C@H](O)CN2S(=O)(=O)c2ccccc2Cl)O1,0.51
COCC(=O)N1CCCCN2[C@H](CO)[C@@H](c3ccc(C#Cc4cccnc4)cc3)[C@H]2C1,2.7
COc1ccccc1-c1cn(CC[C@@H]2CC[C@@H](NC(=O)C3CCCCC3)[C@H](CO)O2)nn1,0.3
Cc1ccc(-c2ccc([C@@H]3[C@H]4CN(C(=O)c5cccnc5)CC(=O)N4[C@H]3CO)cc2)cc1,-3.6*
COc1ccccc1-c1ccc([C@H]2[C@H](C#N)N(C(=O)C3CC3)[C@H]2CO)cc1,-10*
COc1cccc(NC(=O)N2CC(=O)N3[C@H](CO)[C@@H](c4ccc(Br)cc4)[C@@H]3C2)c1,0.75
CN1C(=O)c2cc(NC(=O)C3CCOCC3)ccc2OC[C@H]2O[C@H](CC(=O)NCC3CCCCC3)CC[C@@H]21,0.71
COc1ccc(C#Cc2ccc([C@@H]3[C@@H](CO)N4CCCCN(C(=O)Nc5ccccc5)C[C@@H]34)cc2)cc1,2.1
O=C(CCN1CCCCC1)NCC[C@@H]1CC[C@H](NS(=O)(=O)c2cccc(Cl)c2)[C@@H](CO)O1,0.32
C/C=C/c1ccc([C@@H]2[C@H](CO)N(CC3CC3)[C@H]2CNC(=O)c2ccccc2)cc1,1.4
CO[C@@H]1CN(C)C(=O)c2cc(NC(=O)CC(F)(F)F)ccc2OC[C@@H](C)N(CC2CC2)C[C@@H]1C,-0.2
SMILES,IDE exosite FP
CCS(=O)(=O)N1CCCCN2[C@@H](CO)[C@@H](c3ccc(C#Cc4ccccc4OC)cc3)[C@@H]2C1,-20*
Cc1cccc(-c2ccc([C@H]3[C@@H](CO)N4CCCCN(C(=O)NC(C)C)C[C@H]34)cc2)c1,-13*
CN1C(=O)c2cc(NC(=O)Cc3cccs3)ccc2OC[C@H]2O[C@@H](CC(=O)NCCCN3CCOCC3)CC[C@@H]21,-0.5
CC(C)[C@@H]1CCc2cnnn2COC[C@@H](Cc2ccccc2)NC1=O,-0.47
CCCC#Cc1ccc([C@H]2[C@@H](CO)N3CCCCN(C(=O)NC4CCCC4)C[C@@H]23)cc1,-1
CO[C@@H]1CN(C)C(=O)c2cc(NC(=O)c3cnccn3)ccc2OC[C@H](C)NC[C@H]1C,-0.012
CCCNC(=O)N1[C@H](CO)[C@H](c2ccc(-c3cccc(OC)c3)cc2)[C@@H]1C#N,-1.2
Cc1ccc(-c2ccc([C@@H]3[C@H]4CN(C(=O)Cc5ccccn5)CC(=O)N4[C@H]3CO)cc2)cc1,-0.8
CCC(=O)N1CC(=O)N2[C@H](CO)[C@@H](c3ccc(C#CC4CCCC4)cc3)[C@@H]2C1,1.8
O=C(NC[C@@H]1[C@H](c2ccccc2)[C@@H](CO)N1C(=O)Cc1cccnc1)C1CC1,3.1
O=C(C1CCC1)N1CC(=O)N2[C@@H](CO)[C@@H](c3ccc(-c4cccnc4)cc3)[C@@H]2C1,-0.57
COc1ccccc1-c1ccc([C@@H]2[C@H](C#N)N(C(=O)C3CC3)[C@H]2CO)cc1,-5.9*
CO[C@H]1CC[C@H]2CCN(C)C(=O)CCCN(C)C(=O)c3cc(C#N)ccc3OC[C@@H]1O2,0.19
